This is part of a sample that, as a whole, favours compounds with a hit. Of some 83,000 tested, about 20% had one in any assay.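 Treatment: one concentration, 48 hours, 96-well format. Scoring: percent growth, with anything below 10 considered active.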 A number with no mark means an inactive call. Calls of active or inactive are those of the source.

Among the data in PubChem BioAssay (NCI) are growth values, retold here.

Test systems include SK-MEL-2 melanoma; EKVX NSCLC; SN12C renal; UO-31 renal; TK-10 renal; ACHN renal; CAKI-1 renal; A498 renal; CCRF-CEM leukemia; MOLT-4 leukemia; SR leukemia; RPMI-8226 leukemia; OVCAR-8 ovarian; OVCAR-5 ovarian; OVCAR-4 ovarian; SK-OV-3 ovarian; IGROV1 ovarian; OVCAR-3 ovarian; HS 578T breast; NCI/ADR-RES ovarian.
What all share (assay): NCI-60 one-dose screen, 48 h (100 = growth as untreated, 0 = no growth, -100 = all killed)
Settings in all cases: 10 µM unless noted

`CN1CCN(Cc2ccc(NC(=O)c3cncc(C#Cc4c(N)ncc5ccc(C#N)cc45)c3)cc2C(F)(F)F)CC1`: the growth in the assay with SK-MEL-2 melanoma is 57.4%; in the assay on EKVX NSCLC, -55.3% (active); in the assay on SN12C renal, 6.26% (active); in the assay with UO-31 renal it was -88.5% (active); in the assay with TK-10 renal, 18.3%; in the assay with ACHN renal it was -92.8% (active). In addition, the growth is 58.3% in the assay with CAKI-1 renal; 43.3% in the assay with A498 renal; -14.2% (active) with CCRF-CEM leukemia; -21.3% (active) in the assay on MOLT-4 leukemia; -13% (active) with SR leukemia; -23% (active) with RPMI-8226 leukemia. Besides, the growth is -40% (active) in the assay on OVCAR-8 ovarian; -84.5% (active) with OVCAR-5 ovarian; -73.9% (active) with OVCAR-4 ovarian; 127% with SK-OV-3 ovarian; -53.6% (active) in the assay with IGROV1 ovarian; 90.9% with OVCAR-3 ovarian. In addition, the figures for the growth with HS 578T breast and in the assay on NCI/ADR-RES ovarian were 50.8% and -30.5% (active), respectively.

Take `O=C(CN1CCN(c2cc3c(cc2F)c(=O)c(C(=O)O)cn3C2CC2)CC1)Nc1cc(=O)[nH]c(=O)[nH]1`: the growth is 107% in the assay with SK-MEL-2 melanoma; 92% in the assay on EKVX NSCLC; 97.7% in the assay on SN12C renal; 79.7% in the assay with UO-31 renal; 100% with TK-10 renal; 100% in the assay on ACHN renal. For the same compound, the growth was 95.4% in the assay with CAKI-1 renal; 100% with A498 renal; 109% in the assay on CCRF-CEM leukemia; 102% in the assay with MOLT-4 leukemia; 102% in the assay on SR leukemia; 108% in the assay on RPMI-8226 leukemia. In addition, the growth was 101% in the assay with OVCAR-8 ovarian; 96.4% with OVCAR-5 ovarian; 113% in the assay on OVCAR-4 ovarian; 110% in the assay on SK-OV-3 ovarian; 96.4% in the assay on IGROV1 ovarian; 113% in the assay with OVCAR-3 ovarian. The growth in the assay on HS 578T breast is 95.6%; with NCI/ADR-RES ovarian it was 102%.

On to `CSc1[nH]c2ncnc(N)c2c1C#N`, for which the growth with SK-MEL-2 melanoma was 91%; in the assay on EKVX NSCLC, 83.2%; with SN12C renal, 99.4%; in the assay with UO-31 renal it was 76%; in the assay with TK-10 renal, 85.4%; in the assay on ACHN renal, 97.4%. Further, the growth in the assay with CAKI-1 renal was 37.7%; with A498 renal, 125%; in the assay on CCRF-CEM leukemia it was 110%; in the assay on MOLT-4 leukemia, 89.7%; in the assay with SR leukemia, 99.5%; with RPMI-8226 leukemia, 106%. Besides, the growth was 115% in the assay with OVCAR-8 ovarian; 87.4% in the assay on OVCAR-5 ovarian; 94.2% in the assay on OVCAR-4 ovarian; 92.7% with SK-OV-3 ovarian; 92.4% in the assay with IGROV1 ovarian; 125% with OVCAR-3 ovarian. The values for the growth in the assay on HS 578T breast and in the assay with NCI/ADR-RES ovarian were 130% and 86.1%, respectively.

For `CC/C=C\C[C@H](O)C/C=C1/C(=O)C=C[C@@H]1C/C=C\CCCC(=O)NC`, the growth was 16.1% in the assay with SK-MEL-2 melanoma; 23.8% in the assay with EKVX NSCLC; -3.66% (active) in the assay on SN12C renal; -76.8% (active) in the assay on UO-31 renal; -8.31% (active) with TK-10 renal; -86.1% (active) in the assay with ACHN renal. Moreover, the growth in the assay with CAKI-1 renal was 4.85% (active); in the assay with A498 renal, 56.1%; with CCRF-CEM leukemia it was -14.6% (active); with MOLT-4 leukemia, -14.1% (active); with SR leukemia, -27% (active); in the assay with RPMI-8226 leukemia, -3.18% (active). Besides, the growth was 11.1% in the assay on OVCAR-8 ovarian; 20.2% with OVCAR-5 ovarian; 44.4% with OVCAR-4 ovarian; 11.4% with SK-OV-3 ovarian; 7.71% (active) in the assay on IGROV1 ovarian; 4.67% (active) in the assay on OVCAR-3 ovarian. Moreover, the results for the growth in the assay on HS 578T breast and with NCI/ADR-RES ovarian were 47.7% and 6.92% (active), respectively.

As for `CC/C=C\C[C@H](O)C/C=C1/C(=O)C=C[C@@H]1C/C=C\CCCC(N)=O`, the growth in the assay on SK-MEL-2 melanoma was 13.9%; in the assay with EKVX NSCLC, 23.6%; in the assay on SN12C renal, -4.37% (active); with UO-31 renal, -70.8% (active); in the assay on TK-10 renal it was -13% (active); in the assay with ACHN renal, -82.2% (active). Besides, the growth in the assay on CAKI-1 renal is 11.3%; with A498 renal, 54.6%; in the assay on CCRF-CEM leukemia, -4.33% (active); with MOLT-4 leukemia, -13% (active); with SR leukemia, -27% (active); in the assay on RPMI-8226 leukemia it was 6.43% (active). Also, the growth in the assay on OVCAR-8 ovarian is 11.6%; in the assay on OVCAR-5 ovarian, 29.8%; in the assay with OVCAR-4 ovarian, 56.4%; with SK-OV-3 ovarian, 10.9%; in the assay on IGROV1 ovarian, 10.4%; in the assay on OVCAR-3 ovarian, 3.26% (active). The growth in the assay with HS 578T breast was 55.2%; in the assay with NCI/ADR-RES ovarian, 10.7%.

Consider `COc1cnc2c(c1)C(=O)c1c-2n(CCCN2CCNCC2)c(=O)c2cc([N+](=O)[O-])ccc12`, for which the growth is 77.8% in the assay on SK-MEL-2 melanoma; -64.6% (active) with EKVX NSCLC; -71.5% (active) in the assay with SN12C renal; -79.3% (active) in the assay with UO-31 renal; 32.4% in the assay with TK-10 renal; -88.4% (active) in the assay on ACHN renal. Moreover, the growth with CAKI-1 renal is -94.5% (active); with A498 renal, 16.9%; with CCRF-CEM leukemia, -23% (active); in the assay with MOLT-4 leukemia it was -4.73% (active); in the assay on SR leukemia it was -21.7% (active); with RPMI-8226 leukemia it was -37.1% (active). Also, the growth is -52.8% (active) in the assay on OVCAR-8 ovarian; -77.9% (active) in the assay with OVCAR-5 ovarian; -77.1% (active) in the assay with OVCAR-4 ovarian; 3.11% (active) with SK-OV-3 ovarian; -58.3% (active) in the assay on IGROV1 ovarian; -83.1% (active) in the assay on OVCAR-3 ovarian. The results for the growth in the assay on HS 578T breast and in the assay on NCI/ADR-RES ovarian were 70.7% and -44.3% (active), respectively.

As to `O=C1/C(=C/c2ccc(Cl)c(Cl)c2)CN(C(=O)CCN2CCC(=NO)CC2)C/C1=C\c1ccc(Cl)c(Cl)c1`, the growth in the assay on SK-MEL-2 melanoma was -86.9% (active); with EKVX NSCLC, -85.1% (active); in the assay with SN12C renal, -97.3% (active); in the assay on UO-31 renal, -95.7% (active); with TK-10 renal it was -88.9% (active); with ACHN renal, -98.4% (active). Besides, the growth in the assay on CAKI-1 renal is -92.1% (active); in the assay on A498 renal, -92% (active); with CCRF-CEM leukemia it was -28.2% (active); in the assay on MOLT-4 leukemia, -21.7% (active); in the assay with SR leukemia, -14% (active); in the assay on RPMI-8226 leukemia, -37.2% (active). In addition, the growth in the assay on OVCAR-8 ovarian was -95.5% (active); in the assay with OVCAR-5 ovarian it was -71.3% (active); in the assay on OVCAR-4 ovarian, -96.6% (active); with SK-OV-3 ovarian it was -55.7% (active); in the assay on IGROV1 ovarian, -63.3% (active); in the assay with OVCAR-3 ovarian it was -97.8% (active). For the same compound, the values for the growth in the assay on HS 578T breast and in the assay with NCI/ADR-RES ovarian were -28.5% (active) and -60.2% (active), respectively.

For `C/C(Cc1ccc(Cl)cc1)=C(\c1ccc(OCCN2CCCCCC2)cc1)c1ccc(OC(=O)Cc2ccccc2)cc1`, the growth with SK-MEL-2 melanoma is 90.6%; in the assay on EKVX NSCLC, 90.2%; in the assay on SN12C renal it was 68.7%; in the assay with UO-31 renal it was 44.6%; with TK-10 renal, 86.7%; in the assay on ACHN renal, 85.2%. Besides, the growth in the assay on CAKI-1 renal was 79.4%; in the assay on A498 renal, 92.5%; with CCRF-CEM leukemia, 57.2%; in the assay with MOLT-4 leukemia, 24.4%; with SR leukemia, 1.29% (active); in the assay with RPMI-8226 leukemia, 33%. The growth in the assay on OVCAR-8 ovarian was 72.1%; in the assay on OVCAR-5 ovarian, 73.8%; with OVCAR-4 ovarian, 85%; in the assay on SK-OV-3 ovarian it was 90.6%; in the assay on IGROV1 ovarian, 44.9%; in the assay on OVCAR-3 ovarian, 69.6%. Further, the values for the growth with HS 578T breast and with NCI/ADR-RES ovarian were 62.3% and 72.4%, respectively.
